{"source": "paper PMC7819943", "about": "“Rice protein-binding microarrays: a tool to detect cis-acting elements near promoter regions in rice”", "note": "In all, about 35,000 sequences were measured (“fluorescence intensity (a.u.)”: median about 10,000, highest 2% from about 52,000 on). This is one part of a sample in which the highest values are shown more often than they occur.", "data": [{"target": "T1, OsWOX13 (Oryza sativa, UniProt Q5QMM3 1-267)", "T1 sequence": "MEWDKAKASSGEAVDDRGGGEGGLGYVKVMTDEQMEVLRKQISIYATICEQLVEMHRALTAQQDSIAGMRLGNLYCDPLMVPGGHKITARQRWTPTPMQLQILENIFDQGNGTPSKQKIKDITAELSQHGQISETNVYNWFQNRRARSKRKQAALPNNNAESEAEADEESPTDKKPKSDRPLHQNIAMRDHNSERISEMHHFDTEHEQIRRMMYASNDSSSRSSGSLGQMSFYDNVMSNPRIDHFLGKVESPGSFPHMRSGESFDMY", "experiment": "protein-binding microarray (RPBM); PBS, 2% BSA, 51.3 ng/ul salmon testes DNA, 50 uM zinc acetate, 200 nM TF, 25 C, 1 h; high values mean tight binding", "conditions": "protein: recombinant; tags: N-terminal polyhistidine and DsRed monomer fusion (pET32a); label: CyDye5-dUTP incorporated in the synthesized complementary strand; 3' TTTTT single-stranded linker to array surface; dsDNA, one strand shown", "procedure,_shortened": "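Binding signal is reported as fluorescence intensity per feature (arbitrary units) from an Axon 4000B scanner. Incubation used 200 nM of each Ni–NTA-purified, N-terminally polyhistidine- and DsRed-fused transcription factor from E. coli BL21-CodonPlus on a double-stranded custom Agilent array for 1 h at 25 °C, with 50 µM zinc acetate in the buffer, followed by washing.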", "values": [{"sequence": "ATAGCTAATTTTCGGTATGTTACACCATCCATCTGCCATGCGGAGTCACCTAGTGCAG", "binding signal": "5050 fluorescence intensity (a.u.)"}, {"sequence": "TTGTTGTTATTTAATAAATTAGGAGATCAAATATGTTATTCGGAGTCACCTAGTGCAG", "binding signal": "3300 fluorescence intensity (a.u.)"}, {"sequence": "CCACCGTGATTTTCGCTCCCATCACCGCGCGAGGACTCCGCGGAGTCACCTAGTGCAG", "binding signal": "3320 fluorescence intensity (a.u.)"}, {"sequence": "GTACTAGTATTATTGATTGATACACTTGTGATGTCATGCCCGGAGTCACCTAGTGCAG", "binding signal": "30900 fluorescence intensity (a.u.)"}, {"sequence": "GCTGCTCGGATTTGATTGATTGATTGATTGGCGGGTGGTCCGGAGTCACCTAGTGCAG", "binding signal": "64500 fluorescence intensity (a.u.)"}, {"sequence": "GTGTAATTTTGTTAGGAAATTTGGGTTTGAATCAGTGGAACGGAGTCACCTAGTGCAG", "binding signal": "12500 fluorescence intensity (a.u.)"}, {"sequence": "TTATCAATCTACATCGTTATAATTTAGTTCCACCGTAATTCGGAGTCACCTAGTGCAG", "binding signal": "19800 fluorescence intensity (a.u.)"}, {"sequence": "GATTAATTTAGAAATTTTGAATTCTATTACATAATGATCACGGAGTCACCTAGTGCAG", "binding signal": "20600 fluorescence intensity (a.u.)"}, {"sequence": "TAACGGATTGATACATCTGGTTACAAATGTGCACTACATACGGAGTCACCTAGTGCAG", "binding signal": "3880 fluorescence intensity (a.u.)"}, {"sequence": "ACATGTTAATTTTAACATTGACTAATAGTAAGTAGTGAGCCGGAGTCACCTAGTGCAG", "binding signal": "25000 fluorescence intensity (a.u.)"}, {"sequence": "TAGAATTGATGATACTAGCTATAACTTCCGAGTGAGCACACGGAGTCACCTAGTGCAG", "binding signal": "16900 fluorescence intensity (a.u.)"}, {"sequence": "AGAGACAGCGAATCAATTAGCCAATGCTAATAATTTATAACGGAGTCACCTAGTGCAG", "binding signal": "8160 fluorescence intensity (a.u.)"}, {"sequence": "CCTGACAGGTCATCTCCTGATTGAAACCAAAATGTTGGATCGGAGTCACCTAGTGCAG", "binding signal": "60700 fluorescence intensity (a.u.)"}, {"sequence": "TTTAATTTGTTCATTAAAGACCTAAGAGCTAATAAACGGACGGAGTCACCTAGTGCAG", "binding signal": "23100 fluorescence intensity (a.u.)"}, {"sequence": "TCTGGTCGTAAATTGACAACCAACCTTAAGAAAATCCAGGCGGAGTCACCTAGTGCAG", "binding signal": "21300 fluorescence intensity (a.u.)"}, {"sequence": "GGCAGCAAGACCAATTTTAATTGAAGACCACGGAAGGAGCCGGAGTCACCTAGTGCAG", "binding signal": "3450 fluorescence intensity (a.u.)"}, {"sequence": "GCAATAATAATTACTGATAGCCACCACTATCAATAATAATCGGAGTCACCTAGTGCAG", "binding signal": "12600 fluorescence intensity (a.u.)"}, {"sequence": "CTTAAATCATGATGATTTTATTGGTTGTTGGCATGCACAGCGGAGTCACCTAGTGCAG", "binding signal": "30500 fluorescence intensity (a.u.)"}, {"sequence": "GTGTTGTGATTCAATTAATTTGGCAGACACCAATTTGCTGCGGAGTCACCTAGTGCAG", "binding signal": "23200 fluorescence intensity (a.u.)"}, {"sequence": "ATCCAATCATTTCAAAACGTATTCCTCAGCACATTAAACGCGGAGTCACCTAGTGCAG", "binding signal": "19400 fluorescence intensity (a.u.)"}, {"sequence": "CTGATGTGATTACGTCTATCCAGTATAATCCCTCTGGTTTCGGAGTCACCTAGTGCAG", "binding signal": "31700 fluorescence intensity (a.u.)"}, {"sequence": "TGTGATTAGTTCTAATTTAATATAGCAAGAACTAGTGGATCGGAGTCACCTAGTGCAG", "binding signal": "53800 fluorescence intensity (a.u.)"}, {"sequence": "GTTAATTGATTAGCAAAAGGTACTATACATATATTCTTTTCGGAGTCACCTAGTGCAG", "binding signal": "33800 fluorescence intensity (a.u.)"}, {"sequence": "AGGTGTTGATTTTGGGTGGCGGGCCCAATCGGATAGGCCACGGAGTCACCTAGTGCAG", "binding signal": "3770 fluorescence intensity (a.u.)"}, {"sequence": "ATGATTTTGTTTTGTTTTGCGAATAATTTTGGCGCCTCAACGGAGTCACCTAGTGCAG", "binding signal": "6150 fluorescence intensity (a.u.)"}, {"sequence": "TGCTGTAATTACTTTTCTGTAATTTGGATTAATCCTTCGCCGGAGTCACCTAGTGCAG", "binding signal": "40800 fluorescence intensity (a.u.)"}, {"sequence": "GTTGATTTAATTATGGTTAACCTCTCACAGTAATCCGGGTCGGAGTCACCTAGTGCAG", "binding signal": "64800 fluorescence intensity (a.u.)"}, {"sequence": "GGCAAATTAACCAAGTTAGCTGCAGCTGCAGCTGGGATGGCGGAGTCACCTAGTGCAG", "binding signal": "9780 fluorescence intensity (a.u.)"}, {"sequence": "CAATGCTTGCTTGATTGGGAGCGCGTCGTCGAGGGCGTCGCGGAGTCACCTAGTGCAG", "binding signal": "14400 fluorescence intensity (a.u.)"}, {"sequence": "TGCTAATGATGGATTAATTAGGCTTAATAAATTCGTCTCGCGGAGTCACCTAGTGCAG", "binding signal": "54700 fluorescence intensity (a.u.)"}, {"sequence": "ACCAAACGCCTTGATTGAAACCATCGATATACATATGTAACGGAGTCACCTAGTGCAG", "binding signal": "34900 fluorescence intensity (a.u.)"}, {"sequence": "GCTAATCATAGACTAATTAGGCTTAAAAGATTTGTCTCGCCGGAGTCACCTAGTGCAG", "binding signal": "37200 fluorescence intensity (a.u.)"}, {"sequence": "CAAAATTGGCTCCTCACCCTTGTGCAGATGCAGCCTTCTTCGGAGTCACCTAGTGCAG", "binding signal": "13700 fluorescence intensity (a.u.)"}, {"sequence": "TGTATTGCCTAATTAATTTTATGCGCCTTTAATTTACTGCCGGAGTCACCTAGTGCAG", "binding signal": "16800 fluorescence intensity (a.u.)"}, {"sequence": "CTTAATTAACACTCGTAAGATTGACAAATAGTTGAATATCCGGAGTCACCTAGTGCAG", "binding signal": "60300 fluorescence intensity (a.u.)"}, {"sequence": "CACTTCTGTACTTGGCGTGATTGGGCCGCGGACCGGTAGACGGAGTCACCTAGTGCAG", "binding signal": "3750 fluorescence intensity (a.u.)"}, {"sequence": "ACCAATCACAACCATTCTTCTTCACTTACTTTCTCTTTTCCGGAGTCACCTAGTGCAG", "binding signal": "6630 fluorescence intensity (a.u.)"}, {"sequence": "TGATGGGAAAACTTTAAAATTAATTTTGAATTTAAGGTTGCGGAGTCACCTAGTGCAG", "binding signal": "4960 fluorescence intensity (a.u.)"}, {"sequence": "AATTAATTAATTAGTCTGTTCTTATTGCTTAGTGTACTACCGGAGTCACCTAGTGCAG", "binding signal": "53600 fluorescence intensity (a.u.)"}, {"sequence": "TGTGGGATGGATTTGTGGTGATTGAGAGGGTTTGAAAGGGCGGAGTCACCTAGTGCAG", "binding signal": "15700 fluorescence intensity (a.u.)"}, {"sequence": "TTAATTCTATCTAGTAGTAGAGTTAGTTATTTATATATTACGGAGTCACCTAGTGCAG", "binding signal": "5310 fluorescence intensity (a.u.)"}, {"sequence": "CTTTGTCTTTGTTTCTTGTTGATTGCAGGATCAAATCAACCGGAGTCACCTAGTGCAG", "binding signal": "5330 fluorescence intensity (a.u.)"}, {"sequence": "ATGGCTAATTATGGACTAATTAGACTCAAAAGATTCGTTTCGGAGTCACCTAGTGCAG", "binding signal": "19800 fluorescence intensity (a.u.)"}, {"sequence": "ACATATAATTGCCACGTCAGCGCCACATCAATGCCACGTGCGGAGTCACCTAGTGCAG", "binding signal": "23200 fluorescence intensity (a.u.)"}, {"sequence": "GATAGATAGATAGATAGATAGATAGATAGATACTAGTACACGGAGTCACCTAGTGCAG", "binding signal": "37000 fluorescence intensity (a.u.)"}, {"sequence": "TTTTGATCACACCATGATTGATGCACAAATCCATATGAACCGGAGTCACCTAGTGCAG", "binding signal": "36800 fluorescence intensity (a.u.)"}, {"sequence": "TATGAATTGGCTATTAAATTGACTATAAATGATTTAGAGCCGGAGTCACCTAGTGCAG", "binding signal": "37200 fluorescence intensity (a.u.)"}, {"sequence": "TTAATTGATCACATATTAATGGGCAACGCTGTTTTCCATGCGGAGTCACCTAGTGCAG", "binding signal": "63600 fluorescence intensity (a.u.)"}, {"sequence": "TTTAATAATTTGTTTATAAAAGAAACTAAAGGGCACTGCTCGGAGTCACCTAGTGCAG", "binding signal": "12200 fluorescence intensity (a.u.)"}, {"sequence": "CCCAGTCAATCTCCCCATCTCCTCGGCCTCGGCAATAGTACGGAGTCACCTAGTGCAG", "binding signal": "7200 fluorescence intensity (a.u.)"}, {"sequence": "GATTTAAACTGAAACGAACAGATTCTTTGTTCTTTGCATACGGAGTCACCTAGTGCAG", "binding signal": "9800 fluorescence intensity (a.u.)"}, {"sequence": "CACAATTTAATATGGTTATAATTGTAATCTCACATATCCTCGGAGTCACCTAGTGCAG", "binding signal": "7610 fluorescence intensity (a.u.)"}, {"sequence": "GGCTGACGTCTAAATAAATTTTGAGTAAATTACATTAGCGCGGAGTCACCTAGTGCAG", "binding signal": "15600 fluorescence intensity (a.u.)"}, {"sequence": "TATAATTGATTATTGTGACCTCATGATAGAGACAAGACCACGGAGTCACCTAGTGCAG", "binding signal": "53500 fluorescence intensity (a.u.)"}, {"sequence": "GCTGACGTAGATAATCTTATGCTTTCAAATTTTACGATAGCGGAGTCACCTAGTGCAG", "binding signal": "5670 fluorescence intensity (a.u.)"}, {"sequence": "TGAATAATTGACAATTTAACCAGACCATTAATTAATTGTTCGGAGTCACCTAGTGCAG", "binding signal": "62400 fluorescence intensity (a.u.)"}, {"sequence": "CTCAAGCTTAATTAAGCTCGTAATCTCATATAACCTCTTTCGGAGTCACCTAGTGCAG", "binding signal": "57900 fluorescence intensity (a.u.)"}]}]}
